# Substitutions are numbered along the chain they refer to.
# How the values were obtained:
# Test in all cases: yeast three-hybrid, YBZ-1, SC-Leu-His + 0.5 mM 3-AT, 4 days
# Settings in all cases: tags: N-Gal4 AD-HA kept; label: inside an RPR1-promoter hybrid RNA with tandem MS2 sites; ssRNA
# PUM1 PUF domain R5-RSQ = PUM1 PUF domain R5-RSQ (Homo sapiens, UniProt Q14671 828-1176, C1007R;R1008S)
# In short: (§1)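 Pumilio-1 PUF domain libraries, randomized (NNK) at the three base-contacting residues of each repeat, were co-expressed with matching RNA elements from a centromeric plasmid in strain YBZ-1 (LexA–MS2 coat fusion, HIS3 reporter). Transformants were plated on SC-Leu (input) and SC-Leu-His + 0.5 mM 3-AT (selection) for four days, and repeat regions were PCR-amplified and Illumina-sequenced. The interaction score is the log2 change in variant frequency from input to selection, with pseudocount 1 where absent.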
# PUM1 PUF domain R5-RCV = PUM1 PUF domain R5-RCV (Homo sapiens, UniProt Q14671 828-1176, C1007R;R1008C;Q1011V)
# In short: as §1
# PUM1 PUF domain R5-RHV = PUM1 PUF domain R5-RHV (Homo sapiens, UniProt Q14671 828-1176, C1007R;R1008H;Q1011V)
# In short: as §1
# PUM1 PUF domain R1-QWK = PUM1 PUF domain R1-QWK (Homo sapiens, UniProt Q14671 828-1176, S863Q;R864W;Q867K)
# In short: as §1
# PUM1 PUF domain R4-SRM = PUM1 PUF domain R4-SRM (Homo sapiens, UniProt Q14671 828-1176, N971S;H972R;Q975M)
# In short: as §1
# PUM1 PUF domain R5-EAC = PUM1 PUF domain R5-EAC (Homo sapiens, UniProt Q14671 828-1176, C1007E;R1008A;Q1011C)
# In short: as §1
# PUM1 PUF domain R6-IWL = target: T1, PUM1 PUF domain R6-IWL (Homo sapiens, UniProt Q14671 828-1176, N1043I;Y1044W;Q1047L)
# T1 sequence: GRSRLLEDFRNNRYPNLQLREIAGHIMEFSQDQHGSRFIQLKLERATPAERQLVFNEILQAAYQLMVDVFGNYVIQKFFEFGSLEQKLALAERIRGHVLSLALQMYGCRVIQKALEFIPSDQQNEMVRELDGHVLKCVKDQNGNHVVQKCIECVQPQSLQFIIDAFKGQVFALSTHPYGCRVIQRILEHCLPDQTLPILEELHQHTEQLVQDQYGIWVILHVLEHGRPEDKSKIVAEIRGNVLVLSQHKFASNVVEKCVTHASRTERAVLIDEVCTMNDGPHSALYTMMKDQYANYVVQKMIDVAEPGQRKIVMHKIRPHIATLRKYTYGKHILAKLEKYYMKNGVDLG
# In short: as §1
# PUM1 PUF domain R6-HHR = target: T2, PUM1 PUF domain R6-HHR (Homo sapiens, UniProt Q14671 828-1176, N1043H;Y1044H;Q1047R)
# T2 sequence: T1 sequence with I216H, W217H, L220R
# In short: as §1
# PUM1 PUF domain R3-VFY = PUM1 PUF domain R3-VFY (Homo sapiens, UniProt Q14671 828-1176, C935V;R936F;Q939Y)
# In short: as §1
# PUM1 PUF domain R3-RRS = PUM1 PUF domain R3-RRS (Homo sapiens, UniProt Q14671 828-1176, C935R;Q939S)
# In short: as §1
sequence,measurement,setting,value
GGCUAGAACUAGUGGAUCCCCCGGCGCCCGGCGGCUCGAGCCCGGGUAAGUGUCAAUAGUCUGCAUGCCGCCGGGCGCCAUGCCUGCAGGUCGACUCUAGAAAACAUG,binding signal,PUM1 PUF domain R5-RSQ,4.6 log2 enrichment (interaction score)
same,binding signal,PUM1 PUF domain R5-RCV,2.81 log2 enrichment (interaction score)
same,binding signal,PUM1 PUF domain R5-RHV,5.74 log2 enrichment (interaction score)
GGCUAGAACUAGUGGAUCCCCCGGCGCCCGGCGGCUCGAGCCCGGGUAAGUGUAAAUCGUCUGCAUGCCGCCGGGCGCCAUGCCUGCAGGUCGACUCUAGAAAACAUG,binding signal,PUM1 PUF domain R1-QWK,5.98 log2 enrichment (interaction score)
GGCUAGAACUAGUGGAUCCCCCGGCGCCCGGCGGCUCGAGCCCGGGUAAGUGUACAUAGUCUGCAUGCCGCCGGGCGCCAUGCCUGCAGGUCGACUCUAGAAAACAUG,binding signal,PUM1 PUF domain R4-SRM,2.16 log2 enrichment (interaction score)
GGCUAGAACUAGUGGAUCCCCCGGCGCCCGGCGGCUCGAGCCCGGGUAAGUGUUAAUAGUCUGCAUGCCGCCGGGCGCCAUGCCUGCAGGUCGACUCUAGAAAACAUG,binding signal,PUM1 PUF domain R5-RSQ,4.05 log2 enrichment (interaction score)
same,binding signal,PUM1 PUF domain R5-RHV,5.95 log2 enrichment (interaction score)
GGCUAGAACUAGUGGAUCCCCCGGCGCCCGGCGGCUCGAGCCCGGGUAAGUGUAUAUAGUCUGCAUGCCGCCGGGCGCCAUGCCUGCAGGUCGACUCUAGAAAACAUG,binding signal,PUM1 PUF domain R4-SRM,2.54 log2 enrichment (interaction score)
GGCUAGAACUAGUGGAUCCCCCGGCGCCCGGCGGCUCGAGCCCGGGUAAGUGUGAAUAGUCUGCAUGCCGCCGGGCGCCAUGCCUGCAGGUCGACUCUAGAAAACAUG,binding signal,PUM1 PUF domain R5-EAC,3.49 log2 enrichment (interaction score)
GGCUAGAACUAGUGGAUCCCCCGGCGCCCGGCGGCUCGAGCCCGGGUAAGUGUAAAUAGUCUGCAUGCCGCCGGGCGCCAUGCCUGCAGGUCGACUCUAGAAAACAUG,binding signal,PUM1 PUF domain R5-RSQ,1.05 log2 enrichment (interaction score)
same,binding signal,PUM1 PUF domain R6-IWL,3.09 log2 enrichment (interaction score)
same,binding signal,PUM1 PUF domain R6-HHR,5.44 log2 enrichment (interaction score)
same,binding signal,PUM1 PUF domain R4-SRM,3.86 log2 enrichment (interaction score)
same,binding signal,PUM1 PUF domain R5-RHV,2.87 log2 enrichment (interaction score)
same,binding signal,PUM1 PUF domain R3-VFY,6.12 log2 enrichment (interaction score)
GGCUAGAACUAGUGGAUCCCCCGGCGCCCGGCGGCUCGAGCCCGGGUAAGUGUAAUUAGUCUGCAUGCCGCCGGGCGCCAUGCCUGCAGGUCGACUCUAGAAAACAUG,binding signal,PUM1 PUF domain R3-RRS,3.9 log2 enrichment (interaction score)
same,binding signal,PUM1 PUF domain R3-VFY,5.89 log2 enrichment (interaction score)

# Source: PMC8384837, “Expanding the binding specificity for RNA recognition by a PUF domain”
